Laboratory results reported in the OligoGym collection.

Biological target: MACROD1
Test: pooled miR-30 sensor sort-seq; sequence = guide strand
Conditions: shRNA
Also: reference of the scale not given here.

Sequence	sensor-assay potency score (higher = more potent)
TGCTTGTCCTTTTTATACCTGG	-0.621
TTTCGCCTCCTTCCAGTCGGTG	-1.53
TTCAGCCTGACAAAGTCCTTGC	0.08

Biological target: MAD2L2
Test: as above
Conditions: shRNA

Sequence	sensor-assay potency score (higher = more potent)
TCCACATGAGACAACAGCGAGT	-1.88
TTTAGTGGTATCAGCCGGGGGT	-0.467
TGTACTTCTTGCGTTTCTGGAA	-0.3
TATACTGATTCAGCTCCGGGTG	-0.735
TTTTAGTGGTATCAGCCGGGGG	-1.07
TTTTTAGTGGTATCAGCCGGGG	-0.778
TTGTACTTCTTGCGTTTCTGGA	-0.29
TGGATCTTCTCCATGTTGCGAG	-0.717
TTCCACGTAAAGCTGCATCTTT	-0.0388
TGAGACAACAGCGAGTCTGAGC	-0.635
TTTATCCAAAATCACCACCACC	-1.44
TTTCTCCACATCATTCTTCTCC	-0.203
